# Measurements published in PubChem BioAssay AID1159580 (chemical genetic matrix, 2015).
# Where “and” joins values, the source holds several entries; their conditions need not be identical. Identical values can stand only once. Among all 5,500 compounds or so, about 2,000 (36%) were called active. About 18% were inconclusive and are not listed. Cut-off read from the data, not from the text of the source: active = normalized growth mostly below about 0.91 (no sharp cut-off); inconclusive = no clear call, values can overlap the other calls; inactive = mostly above about 0.92. This is one part of the list. More than one record can exist for a structure, and the calls need not agree.
# Assay: chemical genetic growth profiling, strain panel (AID 1159580);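 note: tested at 20 µM; growth read once vehicle control cultures reached saturation at 30 °C; 1 = growth at the plate median or of vehicle wells; lower values mean less growth of the strain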
# Details: S. cerevisiae deletion strains, growth OD
structure (smiles),measurement,setting,value
O=C1CCc2cc(OCCCCc3nnnn3C3CCCCC3)ccc2N1,normalized growth,"locus YAL013W, strain DEP1, stronger effect = lower value",1 (inactive)
same,normalized growth,"locus YAL021C, strain ccr4, stronger effect = lower value",0.996 (inactive)
same,normalized growth,"locus YAL026C, strain drs2, stronger effect = lower value",1.01 (inactive)
same,normalized growth,"locus YAL030W, strain snc1, stronger effect = lower value",0.985 (inactive)
same,normalized growth,"locus YAL040C, strain CLN3, stronger effect = lower value",1.01 (inactive)
same,normalized growth,"locus YBL061C, strain skt5, stronger effect = lower value",0.991 (inactive)
same,normalized growth,"locus YBR009C, strain hhf1, stronger effect = lower value",0.989 (inactive)
same,normalized growth,"locus YBR021W, strain FUR4, stronger effect = lower value",1.03 (inactive)
same,normalized growth,"locus YBR023C, strain chs3, stronger effect = lower value",1 (inactive)
same,normalized growth,"locus YBR171W, strain sec66, stronger effect = lower value",0.981 (inactive)
same,normalized growth,"locus YBR229C, strain ROT2, stronger effect = lower value",1 (inactive)
same,normalized growth,"locus YBR231C, strain swc5, stronger effect = lower value",0.99 (inactive)
same,normalized growth,"locus YBR279W, strain paf1, stronger effect = lower value",0.989 (inactive)
same,normalized growth,"locus YCL011C, strain gbp2, stronger effect = lower value",0.995 (inactive)
same,normalized growth,"locus YCL016C, strain dcc1, stronger effect = lower value",1 (inactive)
same,normalized growth,"locus YCL029C, strain bik1, stronger effect = lower value",0.988 (inactive)
same,normalized growth,"locus YCL061C, strain MRC1 (second series), stronger effect = lower value",0.0772 (active)
same,normalized growth,"locus YCL061C, strain MRC1, stronger effect = lower value",0.988 (inactive)
same,normalized growth,"locus YCL069W, strain vba3, stronger effect = lower value",0.982 (inactive)
same,normalized growth,"locus YCR088W, strain abp1, stronger effect = lower value",0.992 (inactive)
same,normalized growth,"locus YDL005C, strain med2, stronger effect = lower value",0.983 (inactive)
same,normalized growth,"locus YDL035C, strain GPR1, stronger effect = lower value",1.01 (inactive)
same,normalized growth,"locus YDL040C, strain nat1, stronger effect = lower value",0.988 (inactive)
same,normalized growth,"locus YDL074C, strain BRE1, stronger effect = lower value",1.03 (inactive)
same,normalized growth,"locus YDL101C, strain DUN1, stronger effect = lower value",1 (inactive)
same,normalized growth,"locus YDL134C, strain PPH21, stronger effect = lower value",1.01 (inactive)
same,normalized growth,"locus YDL185W, strain tfp1, stronger effect = lower value",0.993 (inactive)
same,normalized growth,"locus YDL192W, strain arf1, stronger effect = lower value",0.971 (inactive)
same,normalized growth,"locus YDR001C, strain nth1, stronger effect = lower value",0.998 (inactive)
same,normalized growth,"locus YDR069C, strain doa4, stronger effect = lower value",0.987 (inactive)
same,normalized growth,"locus YDR101C, strain arx1, stronger effect = lower value",0.977 (inactive)
same,normalized growth,"locus YDR137W, strain rgp1, stronger effect = lower value",0.894 (inactive)
same,normalized growth,"locus YDR150W, strain NUM1, stronger effect = lower value",1.01 (inactive)
same,normalized growth,"locus YDR159W, strain sac3, stronger effect = lower value",0.978 (inactive)
same,normalized growth,"locus YDR162C, strain NBP2, stronger effect = lower value",1.02 (inactive)
same,normalized growth,"locus YDR195W, strain ref2",0.958 (inactive)
same,normalized growth,"locus YDR297W, strain sur2, stronger effect = lower value",0.995 (inactive)
same,normalized growth,"locus YDR318W, strain mcm21, stronger effect = lower value",1 (inactive)
same,normalized growth,"locus YDR334W, strain swr1, stronger effect = lower value",0.999 (inactive)
same,normalized growth,"locus YDR335W, strain msn5, stronger effect = lower value",0.981 (inactive)
same,normalized growth,"locus YDR388W, stronger effect = lower value",0.99 (inactive)
same,normalized growth,"locus YDR392W, strain spt3, stronger effect = lower value",0.984 (inactive)
same,normalized growth,"locus YDR502C, strain sam2, stronger effect = lower value",1.02 (inactive)
same,normalized growth,"locus YEL003W, strain gim4, stronger effect = lower value",1 (inactive)
same,normalized growth,"locus YEL037C, strain rad23, stronger effect = lower value",0.999 (inactive)
same,normalized growth,"locus YEL061C, strain CIN8 (second series), stronger effect = lower value",0.998 (inactive)
same,normalized growth,"locus YEL061C, strain CIN8, stronger effect = lower value",1 (inactive)
same,normalized growth,"locus YER002W, strain NOP16, stronger effect = lower value",1.01 (inactive)
same,normalized growth,"locus YER015W, strain faa2, stronger effect = lower value",0.997 (inactive)
same,normalized growth,"locus YER016W, strain bim1, stronger effect = lower value",0.993 (inactive)
same,normalized growth,"locus YER110C, stronger effect = lower value",0.993 (inactive)
same,normalized growth,"locus YER111C, strain swi4, stronger effect = lower value",0.979 (inactive)
same,normalized growth,"locus YER155C, strain BEM2 (second series), stronger effect = lower value",0.965 (inactive)
same,normalized growth,"locus YER155C, strain BEM2, stronger effect = lower value",1.02 (inactive)
same,normalized growth,"locus YER167W, strain BCK2, stronger effect = lower value",1 (inactive)
same,normalized growth,"locus YFR010W, strain ubp6, stronger effect = lower value",0.991 (inactive)
same,normalized growth,"locus YGL078C, strain dbp3, stronger effect = lower value",1 (inactive)
same,normalized growth,"locus YGL086W, strain mad1, stronger effect = lower value",1 (inactive)
same,normalized growth,"locus YGL167C, strain pmr1, stronger effect = lower value",0.986 (inactive)
same,normalized growth,"locus YGL173C, strain kem1, stronger effect = lower value",0.986 (inactive)
same,normalized growth,"locus YGL227W, strain vid30, stronger effect = lower value",0.985 (inactive)
same,normalized growth,"locus YGL240W, strain doc1, stronger effect = lower value",0.959 (inactive)
same,normalized growth,"locus YGL248W, strain PDE1, stronger effect = lower value",1 (inactive)
same,normalized growth,"locus YGL253W, strain hxk2, stronger effect = lower value",1 (inactive)
same,normalized growth,"locus YGR078C, strain PAC10, stronger effect = lower value",1.02 (inactive)
same,normalized growth,"locus YGR135W, strain pre9, stronger effect = lower value",0.997 (inactive)
same,normalized growth,"locus YGR229C, strain SMI1, stronger effect = lower value",1.01 (inactive)
same,normalized growth,"locus YGR252W, strain gcn5, stronger effect = lower value",0.956 (inactive)
same,normalized growth,"locus YHR013C, strain ard1, stronger effect = lower value",0.99 (inactive)
same,normalized growth,"locus YHR027C, strain rpn1, stronger effect = lower value",0.998 (inactive)
same,normalized growth,"locus YHR030C, strain SLT2, stronger effect = lower value",1 (inactive) and 0.979 (inactive)
same,normalized growth,"locus YHR079C, strain IRE1 (second series), stronger effect = lower value",0.995 (inactive)
same,normalized growth,"locus YHR079C, strain IRE1, stronger effect = lower value",0.986 (inactive)
same,normalized growth,"locus YHR094C, strain hxt1, stronger effect = lower value",0.993 (inactive)
same,normalized growth,"locus YHR129C, strain ARP1, stronger effect = lower value",1 (inactive)
same,normalized growth,"locus YHR142W, strain chs7, stronger effect = lower value",1 (inactive)
same,normalized growth,"locus YHR200W, strain rpn10, stronger effect = lower value",0.995 (inactive)
same,normalized growth,"locus YIL066C, strain RNR3, stronger effect = lower value",1.01 (inactive)
same,normalized growth,"locus YIL073C, strain SPO22, stronger effect = lower value",0.989 (inactive)
same,normalized growth,"locus YIL125W, strain kgd1, stronger effect = lower value",1.01 (inactive)
same,normalized growth,"locus YIR030C, strain dcg1, stronger effect = lower value",0.998 (inactive)
same,normalized growth,"locus YJL092W, strain hpr5, stronger effect = lower value",0.996 (inactive)
same,normalized growth,"locus YJL095W, strain BCK1 (second series), stronger effect = lower value",0.984 (inactive)
same,normalized growth,"locus YJL095W, strain BCK1, stronger effect = lower value",1.01 (inactive) and 0.989 (inactive)
same,normalized growth,"locus YJL115W, strain asf1, stronger effect = lower value",0.999 (inactive)
same,normalized growth,"locus YJL129C, strain trk1, stronger effect = lower value",0.973 (inactive)
same,normalized growth,"locus YJL134W, strain LCB3, stronger effect = lower value",1 (inactive)
same,normalized growth,"locus YJL154C, strain vps35, stronger effect = lower value",0.993 (inactive)
same,normalized growth,"locus YJL164C, strain tpk1, stronger effect = lower value",1 (inactive)
same,normalized growth,"locus YJL166W, strain qcr8, stronger effect = lower value",0.979 (inactive)
same,normalized growth,"locus YJL168C, strain set2, stronger effect = lower value",0.992 (inactive)
same,normalized growth,"locus YJL187C, strain SWE1 (second series), stronger effect = lower value",1.01 (inactive)
same,normalized growth,"locus YJR043C, strain POL32, stronger effect = lower value",1.01 (inactive)
same,normalized growth,"locus YJR066W, strain TOR1, stronger effect = lower value",0.942 (inactive)
same,normalized growth,"locus YJR075W, strain HOC1, stronger effect = lower value",0.998 (inactive) and 0.252 (active)
